Results on 17 compounds are retold here after PubChem BioAssay (Tox21).

Inconclusive results are not listed. Values without a mark were called inactive. Activity calls are given as the source filed them. Calls come from the whole dose curve; as a rule, active = well fitted curve in the direction sought with a large enough effect in the repeat runs; inconclusive = weak or mixed curves; inactive = no such curve, though single readings can be large; an effect the other way counts as inactive or inconclusive.

Assay [1] in a line: qHTS RealTime-Glo MT Cell Viability Assay in HepG2 cells - 40 hour (AID 1224870). Note: nearly all actives have a fitted effect of over 50% in size. A digest of the protocol:
(§1)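 HepG2 cells (600/well) mixed with RealTime-Glo MT reagent, settled 5 h at 37 C/5% CO2 before compound addition. Nonlytic NanoLuc luminescence from viable-cell prosubstrate reduction read repeatedly during 40 h treatment at 37 C.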

Assay [2] is described as follows: A CellTox Green Cytotoxicity Assay to monitor cytotoxicity in HEK293 cells - 40 hour (AID 1224871). Note: nearly all actives have a fitted effect of over 45% in size. Note: potency is the fitted concentration of half-maximal effect. Put shortly:
(§2)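 Dead-cell fluorescence measured kinetically: asymmetric cyanine dye, HEK293, 600 cells/well, 5 h settle, 23 nL cpd/DMSO, 37 C, reads 0–40 h every 8 h.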

Assay [3] in a line: qHTS RealTime-Glo MT Cell Viability Assay in HEK293 cells - 16 hour (AID 1224872). Note: nearly all actives have a fitted effect of over 50% in size. Note: potency is the fitted concentration of half-maximal effect. Put shortly:
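Luminescence generated by NanoLuc from substrate produced by living HEK293 cells served as the viability signal. Each value reflects the reading at its stated time point during continuous 40 h compound exposure at 37 C.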
Background: qHTS replaces the single test concentration by a dilution series.

Assay [4] can be described thus: qHTS RealTime-Glo MT Cell Viability Assay in HepG2 cells - 8 hour (AID 1224873). Note: nearly all actives have a fitted effect of over 55% in size. A digest of the protocol:
as §1

A short description of assay [5]: A CellTox Green Cytotoxicity Assay to monitor cytotoxicity in HEK293 cells - 24 hour (AID 1224875). Note: series mostly up to about 77 µM; nearly all actives have a fitted effect of over 45% in size. A digest of the protocol:
as §2

The nature of assay [6]: A CellTox Green Cytotoxicity Assay to monitor cytotoxicity in HepG2 cells - 16 hour (AID 1224876). Note: nearly all actives have a fitted effect of over 45% in size. Put shortly:
(§3)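 First, HepG2 cells (600/well) mixed with reagent were plated; second, after 5 h at 37 C they received compounds via pintool; third, fluorescence was measured at 0 h through 40 h at 8 h intervals.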

Assay [7] can be described thus: qHTS RealTime-Glo MT Cell Viability Assay in HepG2 cells - 32 hour (AID 1224877). Note: nearly all actives have a fitted effect of over 55% in size. A digest of the protocol:
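Tox21 10K library screened in qHTS format on HepG2 cells carrying RealTime-Glo reagents. Compounds were added after a 5 h preincubation, and the luminescent signal from continuous culture was measured repeatedly during 40 h treatment.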

Assay [8] is described as follows: A CellTox Green Cytotoxicity Assay to monitor cytotoxicity in HepG2 cells - 24 hour (AID 1224878). Note: nearly all actives have a fitted effect of over 45% in size. Put shortly:
as §3

Assay [9] can be described thus: A CellTox Green Cytotoxicity Assay to monitor cytotoxicity in HepG2 cells - 40 hour (AID 1224879). Note: nearly all actives have a fitted effect of over 40% in size. Note: potency is the fitted concentration of half-maximal effect. Put shortly: as §3
Assay [10] in a line: qHTS RealTime-Glo MT Cell Viability Assay in HEK293 cells - 40 hour (AID 1224874). Note: nearly all actives have a fitted effect of over 50% in size. Note: potency is the fitted concentration of half-maximal effect. The settings on record: RealTime-Glo luminescence; max response: hits give low values. Put shortly: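 600 HEK293 cells per well, dispensed already mixed with RealTime-Glo MT reagents. Compound dosing came 5 h later. The same wells were read for luminescence at 0, 8, 16, 24, 32 and 40 h of exposure at 37 C.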
% is set by controls: 0 for no effect and ±100 for the full control effect.

`CCCOc1ccc(S(=O)(=O)N2CCN(CC)CC2)cc1-c1nc2c(CC)n(Cc3ccccn3)nc2c(=O)[nH]1`: the Potency result in assay [1], in [2], in assay [3], in [4], in assay [5] and in [6] was “inactive” each time. For the same compound, the Potency entry in assay [7], in assay [8] and in assay [9] was “inactive” throughout.

With `NC(=O)Cn1c(=O)cc(CCN2CCN(c3nccc4sccc34)CC2)c2ccc(F)cc21`, the Potency result in [1], in [2], in assay [5], in assay [8] and in assay [9] was “inactive” in each case. The figures for the Potency in [3] and in [10] were 49 µM (active) and 43.6 µM (active), respectively.

On to `CCOc1cc(N)c(Cl)cc1C(=O)NCC1CN(Cc2ccc(F)cc2)CCO1` (stereo not given), for which the Potency entry in assay [1], in [2], in assay [5], in assay [6], in assay [8] and in [9] was “inactive” throughout. In addition, the Potency in [3] and in assay [10] was 16.9 µM (active) each time.

Regarding `COc1ccc(C(=O)c2cccc(O)c2)c(OC)c1`, the Potency entry in assay [1], in assay [2], in assay [3], in assay [4], in assay [5] and in assay [6] was “inactive” throughout. For the same compound, the Potency result in [7], in assay [8] and in [9] was “inactive” throughout.

With `COC(=O)c1cc(Cl)ccc1NS(=O)(=O)C(F)(F)F`, the Potency result in assay [1], in assay [2], in assay [3], in [4], in assay [6] and in assay [7] was “inactive” each time. Moreover, in assay [9], the Potency entry was “inactive”. In addition, the max response in [10] is 2.62%.

For the compound `NC(=O)N(O)[C@@H]1COc2cc(OCc3ccccc3)ccc21`, the Potency entry in [1], in assay [2], in [3], in assay [4], in assay [5] and in assay [6] was “inactive” in each case.

Turning to `CO[C@H]1C=CO[C@@]2(C)Oc3c(C)c(O)c4c(O)c(c5c(c4c3C2=O)=NC2(CCN(CC(C)C)CC2)N=5)NC(=O)/C(C)=C\C=C/[C@H](C)[C@H](O)[C@@H](C)[C@@H](O)[C@@H](C)[C@H](OC(C)=O)[C@@H]1C`, the Potency result in assay [1] and in assay [2] was “inactive” throughout. Besides, the values for the Potency in assay [3], in assay [10] and in assay [9] were 42.7 µM (active), 38.1 µM (active) and 47.9 µM (active), respectively.

With `COC(=O)CC(=O)C(C)(C)C`, the Potency entry in assay [1], in assay [2], in assay [3], in assay [4], in assay [5] and in assay [6] was “inactive” in each case. Further, the Potency entry in assay [7] and in [9] was “inactive” each time.

As to `CCCCCCOC(=O)C(C)C`, the Potency result in assay [1], in assay [2], in assay [3], in assay [4], in [6] and in assay [7] was “inactive” in each case. Moreover, the Potency result in [8] and in [9] was “inactive” throughout. Also, the max response in assay [10] was 6.06%.

As to `CCC(C(=O)OCCOCCN(CC)CC)c1ccccc1` (stereo not given), the Potency entry in [1], in assay [2], in assay [3], in assay [4], in assay [8] and in assay [9] was “inactive” throughout. Also, in [10], the max response is 4.17%.

As for `Fc1c(F)c(F)c(Br)c(F)c1F`, the Potency entry in [1], in assay [2], in [3], in [4], in assay [7] and in [8] was “inactive” throughout. In addition, in assay [9], the Potency result was “inactive”. In addition, the max response in assay [10] was 0.266%.

For `COc1ccccc1N=Nc1c(S(=O)(=O)O)cc2cc(S(=O)(=O)O)cc(NC(C)=O)c2c1O`, the Potency entry in [1], in assay [2], in [3], in assay [4], in assay [6] and in [8] was “inactive” in each case. Also, the Potency result in assay [9] was “inactive”. In addition, in assay [10], the max response is 1.04%.

Regarding `CC(=O)OCC(=O)[C@@]12OC(C)(C)O[C@@H]1C[C@H]1[C@@H]3C[C@H](F)C4=CC(=O)C=C[C@]4(C)[C@@]3(F)[C@@H](O)C[C@@]12C`, the Potency entry in assay [1], in assay [3], in assay [4], in [6], in assay [7] and in assay [8] was “inactive” each time. Besides, the Potency entry in [9] was “inactive”. Moreover, the Potency in assay [2] was 26.8 µM (active).

`OC(CCCN1CCCCC1)(c1ccccc1)c1ccccc1`: the Potency entry in [1], in assay [2], in [3], in [4], in assay [6] and in assay [7] was “inactive” throughout. The Potency entry in assay [8] and in assay [9] was “inactive” each time. In [10], the max response was 0.842%.

For the compound `Cc1ccnc2ccccc12`, the Potency result in assay [1], in assay [2], in assay [3], in [4], in assay [6] and in assay [7] was “inactive” throughout. Also, the Potency result in assay [8] and in [9] was “inactive” each time. Further, the max response in assay [10] was 6.48%.

`CCc1cccc(N(C)C(N)=Nc2cccc3ccccc23)c1`: the Potency entry in [1], in [2], in [3], in assay [4] and in assay [7] was “inactive” each time.

Consider `NC(=O)Nc1ccc(Cl)c(Cl)c1`, for which the Potency entry in [1], in [2], in assay [3], in assay [4], in assay [6] and in assay [7] was “inactive” in each case. The Potency entry in [9] was “inactive”.
